# The source made the active and inactive calls. The call rests on the fitted dose curve; in most records, active means well fitted curve in the direction sought with a large enough effect in the repeat runs; inconclusive means weak or mixed curves; inactive means flat fitted curve, though single readings scatter.
# Experiment: qHTS assay to test for compound auto fluorescence at 535 nm (green) in HEK293 cells (AID 720680)
# Settings: green autofluorescence 485/535 nm; series mostly up to 91.3 µM; fluorescence, % of fluorescein: at the top concentration
# On the % scale 0 is the no-effect control and ±100 the full control effect.
SMILES,outcome,"fluorescence, % of fluorescein"
CCCCC(CC)COC(=O)C(C#N)=C(c1ccccc1)c1ccccc1 (stereo not drawn),inactive,
O=C(Oc1ccccc1)c1ccccc1,inactive,
CC1CCC(C(C)C)C(O)C1 (stereo not drawn),inactive,
CCCCCCCCCCCCOCCO,,0.0509% (inactive)
O=C(O)[C@H](O)[C@@H](O)[C@H](O)[C@H](O)CO,inactive,
CCCSc1ccc2nc(NC(=O)OC)[nH]c2c1,inactive,
O=C(O)CCCC[C@@H]1SC[C@@H]2NC(=O)N[C@@H]21,inactive,
CCc1ccc(CCOc2ccc(CC3SC(=O)NC3=O)cc2)nc1 (stereo not drawn),inactive,
COc1ccc2cc([C@H](C)C(=O)O)ccc2c1,inactive,
COCCCOc1ccnc(CS(=O)c2nc3ccccc3[nH]2)c1C (stereo not drawn),inactive,
O=C(O)c1cc(C(=O)O)cc(S(=O)(=O)O)c1,inactive,
Cc1ccc2oc(=O)ccc2c1,inactive,
Cc1occc(=O)c1O,inactive,
CCN(CC)c1ccc(C(=O)c2ccccc2C(=O)O)c(O)c1,inactive,
CC(c1cc2ccccc2s1)N(O)C(N)=O (stereo not drawn),inactive,
CC(C)c1ccc(S(=O)(=O)O)cc1,inactive,
O=C(O)c1ccccc1C(c1ccc(O)cc1)c1ccc(O)cc1,,-0.135% (inactive)
OCc1cccnc1,inactive,
COS(C)(=O)=O,inactive,
CCCCCC/C(C=O)=C\c1ccccc1,inactive,

SMILES,outcome,"fluorescence, % of fluorescein"
CCCCCC1=CCCC1=O,inactive,
CCCCCOC(C)=O,inactive,
C#C[C@]1(O)CC[C@H]2[C@@H]3CCC4=CC(=O)CC[C@@H]4[C@H]3CC[C@@]21C,inactive,
CCCCC(CC)COC(=O)CCCCC(=O)OCC(CC)CCCC (stereo not drawn),inactive,
COc1ccc(NC(C)=O)cc1N,inactive,
OC[C@H]1O[C@@](CO)(O[C@H]2O[C@H](CO)[C@@H](O)[C@H](O)[C@H]2O)[C@@H](O)[C@@H]1O,inactive,
Cc1cccnc1,inactive,
NNc1nncc2ccccc12,inactive,
CC1=CCC2CC1C2(C)C (stereo not drawn),inactive,
O=C(O)CCCCCCCCCCC(=O)O,inactive,
CCN(CC)CCCC(C)Nc1ccnc2cc(Cl)ccc12 (stereo not drawn),inactive,
CC(=O)Nc1ccccc1,inactive,
CC(=O)CC(=O)Nc1ccccc1,inactive,
OCC(CO)(CBr)CBr,inactive,
CCCCCCCCC/C=C/CC1CC(=O)OC1=O (stereo not drawn),inactive,
CC[C@H](C)C(=O)O[C@H]1C[C@@H](C)C=C2C=C[C@H](C)[C@H](CC[C@@H]3C[C@@H](O)CC(=O)O3)[C@H]21,inactive,
O=[N+]([O-])c1ccc(/C=C/c2ccc([N+](=O)[O-])cc2S(=O)(=O)O)c(S(=O)(=O)O)c1,inactive,
CC1=CC(=O)NS(=O)(=O)O1,inactive,
C=C(C)C(=O)Nc1ccc(Cl)c(Cl)c1,inactive,

# Experiment: qHTS assay to test for compound auto fluorescence at 460 nm (blue) in HEK293 cell free culture (AID 720681)
# Settings: cell-free medium, autofluorescence 405/460 nm (blue); series mostly up to 91.3 µM; fluorescence, % of fluorescent control: at the top concentration
# In short: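 Test compounds were pinned into cell-free culture medium (DMEM with 10% FBS) and fluorescence was read directly at Ex/Em 405/460 nm. Signals were expressed as fluorescence equivalents of triamterene, with DMSO vehicle as control.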
SMILES,outcome,"fluorescence, % of fluorescent control"
CCCCC(CC)COC(=O)C(C#N)=C(c1ccccc1)c1ccccc1 (stereo not drawn),inactive,
O=C(Oc1ccccc1)c1ccccc1,inactive,
CC1CCC(C(C)C)C(O)C1 (stereo not drawn),inactive,
CCCCCCCCCCCCOCCO,,0.0158% (inactive)
O=C(O)[C@H](O)[C@@H](O)[C@H](O)[C@H](O)CO,inactive,
CCCSc1ccc2nc(NC(=O)OC)[nH]c2c1,inactive,
O=C(O)CCCC[C@@H]1SC[C@@H]2NC(=O)N[C@@H]21,inactive,
CCc1ccc(CCOc2ccc(CC3SC(=O)NC3=O)cc2)nc1 (stereo not drawn),inactive,
COc1ccc2cc([C@H](C)C(=O)O)ccc2c1,inactive,
COCCCOc1ccnc(CS(=O)c2nc3ccccc3[nH]2)c1C (stereo not drawn),inactive,
O=C(O)c1cc(C(=O)O)cc(S(=O)(=O)O)c1,inactive,
Cc1ccc2oc(=O)ccc2c1,inactive,
Cc1occc(=O)c1O,inactive,
CCN(CC)c1ccc(C(=O)c2ccccc2C(=O)O)c(O)c1,inactive,
CC(c1cc2ccccc2s1)N(O)C(N)=O (stereo not drawn),inactive,
CC(C)c1ccc(S(=O)(=O)O)cc1,inactive,
O=C(O)c1ccccc1C(c1ccc(O)cc1)c1ccc(O)cc1,,0.126% (inactive)
OCc1cccnc1,inactive,
COS(C)(=O)=O,inactive,
CCCCCC/C(C=O)=C\c1ccccc1,inactive,

SMILES,outcome,"fluorescence, % of fluorescent control"
CCCCCC1=CCCC1=O,inactive,
CCCCCOC(C)=O,inactive,
C#C[C@]1(O)CC[C@H]2[C@@H]3CCC4=CC(=O)CC[C@@H]4[C@H]3CC[C@@]21C,inactive,
CCCCC(CC)COC(=O)CCCCC(=O)OCC(CC)CCCC (stereo not drawn),inactive,
COc1ccc(NC(C)=O)cc1N,inactive,
OC[C@H]1O[C@@](CO)(O[C@H]2O[C@H](CO)[C@@H](O)[C@H](O)[C@H]2O)[C@@H](O)[C@@H]1O,inactive,
Cc1cccnc1,inactive,
NNc1nncc2ccccc12,inactive,
CC1=CCC2CC1C2(C)C (stereo not drawn),inactive,
O=C(O)CCCCCCCCCCC(=O)O,inactive,
CCN(CC)CCCC(C)Nc1ccnc2cc(Cl)ccc12 (stereo not drawn),inactive,
CC(=O)Nc1ccccc1,inactive,
CC(=O)CC(=O)Nc1ccccc1,inactive,
OCC(CO)(CBr)CBr,inactive,
CCCCCCCCC/C=C/CC1CC(=O)OC1=O (stereo not drawn),inactive,
CC[C@H](C)C(=O)O[C@H]1C[C@@H](C)C=C2C=C[C@H](C)[C@H](CC[C@@H]3C[C@@H](O)CC(=O)O3)[C@H]21,inactive,
O=[N+]([O-])c1ccc(/C=C/c2ccc([N+](=O)[O-])cc2S(=O)(=O)O)c(S(=O)(=O)O)c1,inactive,
CC1=CC(=O)NS(=O)(=O)O1,inactive,
C=C(C)C(=O)Nc1ccc(Cl)c(Cl)c1,inactive,

# — PubChem BioAssay (Tox21)
